From PubChem BioAssay
D2 ag-1 – activates the human D2 dopamine receptor. P14416. HEK293 T-REx D2 cells, calcium flux agonist mode. activation, % at 2 µM. 340,000 compounds, 0.53% hits. AID 485358;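 active = activation over 3 SD above normal in the single-dose calcium agonist read, cut at about 30% in these data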; note: 0% is about no effect
Target sequence (P14416 whole entry, looked up): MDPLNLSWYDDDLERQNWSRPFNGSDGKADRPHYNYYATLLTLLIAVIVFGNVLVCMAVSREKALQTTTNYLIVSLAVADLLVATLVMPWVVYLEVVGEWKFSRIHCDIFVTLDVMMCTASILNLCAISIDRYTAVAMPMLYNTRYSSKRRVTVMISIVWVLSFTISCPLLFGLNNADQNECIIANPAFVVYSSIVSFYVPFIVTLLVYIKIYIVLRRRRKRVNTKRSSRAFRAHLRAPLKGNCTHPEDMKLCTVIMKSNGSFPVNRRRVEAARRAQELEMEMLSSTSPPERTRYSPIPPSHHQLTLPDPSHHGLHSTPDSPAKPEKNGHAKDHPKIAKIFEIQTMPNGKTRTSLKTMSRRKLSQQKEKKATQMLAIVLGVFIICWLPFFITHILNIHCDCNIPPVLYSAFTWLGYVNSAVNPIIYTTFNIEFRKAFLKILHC
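In this primary screen, compounds producing a positive calcium signal within 180 s of addition to tetracycline-induced, force-coupled HEK293 Trex D2 cells are flagged; cells are dye-loaded with a no-wash calcium kit beforehand.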
D2 ag-2 – activates the human D2 dopamine receptor; DiscoveRx PathHunter D2 beta-arrestin, luminescence, 90 min; 100% = 57 uM dopamine signal; activation, % (concentration not given with the values); 360,000 compounds, 0.084% hits; in the data active = activation above about 40%; inconclusive = between about 15% and that limit
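DiscoveRx PathHunter D2 beta-arrestin cells (2,100/well) attached overnight, then compound-stimulated 90 min at 37 C in HBSS/10 mM HEPES/0.1% Tween-20 buffer; beta-galactosidase complementation read by luminescence after 1 h at ambient temperature. Dopamine 57 uM final (EC100) as control.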
D2 PAM-1 – D2 dopamine receptor (human) potentiation | P14416 | HEK293 T-REx D2, calcium flux, EC20 dopamine potentiation | potentiation, % at 10 µM | 340,000 compounds, 0.34% hits;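 active = potentiation over 3 SD above the plate norm, cut at about 30% in these data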; note: 0% is about no effect
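Potentiation of an EC20 dopamine calcium response measured kinetically over 180 s, after a preceding 180 s compound-only read flagging agonists. Cells: inducible Hek293 Trex D2 line, 4000/well, cultured overnight at 30 C before dye loading.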
D2 PAM-2 – positive allosteric modulators of human D2 dopamine receptor. P14416. DiscoveRx D2 beta-arrestin cells, luminescence, 90 min; 100% = 57 uM dopamine signal. 360,000 compounds, 0.23% hits. potentiation, % (no concentration beside the values). AID 624464; in the data active = potentiation above about 50%; inconclusive = mostly about 30% to 49%
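PathHunter D2 cells, attached overnight at 37 deg C, received compound in DMSO plus dopamine at EC20 (50 nM final) for 90 min at 37 deg C. Beta-arrestin recruitment was read as luminescence after 1 h with detection reagent at ambient temperature.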
D2 antagonist – antagonists of human D2 dopamine receptor | P14416 | HEK293 TREx D2 cells, calcium flux, dopamine EC80 | inhibition, % at 10 µM | 340,000 compounds, 2% hits | AID 485344; in the data active = inhibition above about 30%; inactive = below that, where a call was filed; note: 0% is about no effect
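Dopamine at EC80 is the agonist stimulus; test compounds precede it by 180 s. Calcium flux read kinetically in a force-coupled, inducible HEK293 T-REx D2 cell line.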
Active calls of the source: *. Most compounds without a hit are left out; they make up all but 2.4% or so of the library.

CCC(C)(C)NC(=O)c1ccc2c(c1)N(CC(=O)NC1CCCC1)C(=O)C(C)(C)O2 was read as D2 ag-1 -1, D2 ag-2 -6, D2 PAM-1 -31, D2 PAM-2 -12 and D2 antagonist 62*.
CN(C)C(=O)c1cc(C(=O)Cc2ccccc2)c[nH]1 was read as D2 ag-1 1, D2 ag-2 -4, D2 PAM-1 5, D2 PAM-2 -13 and D2 antagonist 37*.
CCOC(=O)CSc1nnc(NC(=O)c2cc([N+](=O)[O-])cc([N+](=O)[O-])c2)s1 was read as D2 ag-1 0, D2 ag-2 9, D2 PAM-1 -1, D2 PAM-2 63* and D2 antagonist 2.
O=C(NCCCN1CCN(c2ccc(F)cc2)CC1)C1CCCN(c2ncnc3c2nc2n3CCCCC2)C1 (stereo not drawn) was read as D2 ag-1 0, D2 ag-2 -1, D2 PAM-1 -5, D2 PAM-2 -17 and D2 antagonist 26.
`COc1ccc([C@H]2CC(=O)C=C(c3ccc(F)nc3)C2)cc1OC` gave D2 ag-1 0, D2 ag-2 1, D2 PAM-1 -6, D2 PAM-2 2 and D2 antagonist 4.
Screening O=C(NC1CCN(Cc2ccccc2)CC1)c1ccc(Cl)cc1Cl returned D2 ag-1 1, D2 ag-2 1, D2 PAM-1 -20, D2 PAM-2 -86 and D2 antagonist 61*.
For CCCOc1ccccc1N/C(N)=N/c1nc(C)cc(C)n1 the results were D2 ag-1 1, D2 ag-2 0, D2 PAM-1 -8, D2 PAM-2 -10 and D2 antagonist 31*.
Screening Cc1onc(-c2c(Cl)cccc2Cl)c1CO/N=C(\C#N)c1c(Cl)cccc1Cl returned D2 ag-1 1, D2 ag-2 -4, D2 PAM-1 -3, D2 PAM-2 -4 and D2 antagonist 30*.
Screening CC(C)(CNC(=O)c1ccc(-c2ccccc2Cl)o1)N1CCOCC1 returned D2 ag-1 -1, D2 ag-2 -4, D2 PAM-1 -5, D2 PAM-2 -20 and D2 antagonist 40*.
For CCOc1ccc(C2c3c(oc4ccccc4c3=O)C(=O)N2CCCN2CCOCC2)cc1 (stereo not drawn) the results were D2 ag-1 0, D2 ag-2 0, D2 PAM-1 27, D2 PAM-2 -5 and D2 antagonist -4.
Screening CCCn1c(SCC(=O)Nc2ccc(S(=O)(=O)N3CCOCC3)cc2)n[nH]c1=O returned D2 ag-2 -5 and D2 PAM-2 -11.
Screening O=C(NCC1CCCO1)C(=O)NCC(c1ccco1)N1CCN(c2ccc(F)cc2)CC1 (stereo not drawn) returned D2 ag-1 2, D2 ag-2 -3, D2 PAM-1 5, D2 PAM-2 -12 and D2 antagonist 9.
For CCOC(=O)C1CCN(C(=S)NC2CCCC2)CC1 the results were D2 ag-1 1, D2 ag-2 5, D2 PAM-1 -14, D2 PAM-2 0 and D2 antagonist 34*.
Screening CCCCn1c(N)nc2ccccc21 returned D2 ag-1 -1, D2 ag-2 0, D2 PAM-1 -5, D2 PAM-2 -6 and D2 antagonist 31*.
Screening CC1(CC(=O)N/N=C/c2ccc(OCc3ccc(Cl)cc3Cl)cc2)OCCCO1 returned D2 ag-1 0, D2 ag-2 3, D2 PAM-1 -5, D2 PAM-2 1 and D2 antagonist 15.
COc1ccc(Cl)cc1NC(=O)NCc1ccco1 was read as D2 ag-1 0, D2 ag-2 -5, D2 PAM-1 -16, D2 PAM-2 -11 and D2 antagonist 18.
For Cc1ccc(C)c(NC(=O)c2nnn(Cc3ccc(F)cc3Cl)c2N)c1 the results were D2 ag-1 7 and D2 PAM-1 5.
Screening CCN(CC)CCOC(=O)c1cccc(Br)c1 returned D2 ag-1 0, D2 ag-2 -3, D2 PAM-1 -8, D2 PAM-2 -22 and D2 antagonist 4.
For Cn1c(=O)c2c(nc(CN3CCN(c4ccccc4F)CC3)n2Cc2ccc(F)cc2)n(C)c1=O the results were D2 ag-1 0 and D2 PAM-1 -13.
C/C(=N\NC(=O)c1ccc(N/N=C(\C)c2ccc(O)cc2)cc1)c1ccc(O)cc1 was read as D2 ag-1 0, D2 ag-2 8, D2 PAM-1 3, D2 PAM-2 -8 and D2 antagonist 1.
`COc1ccc(Nc2nc(Cl)nc(Nc3ccc(OC)cc3OC)n2)c(OC)c1` gave D2 ag-1 0, D2 ag-2 6, D2 PAM-1 -6, D2 PAM-2 -4 and D2 antagonist 51*.
Screening Cc1cccc(NC(=O)c2ccc(F)c(S(=O)(=O)NCc3ccco3)c2)c1 returned D2 ag-1 -2, D2 ag-2 -1, D2 PAM-1 1, D2 PAM-2 -6 and D2 antagonist 33*.
For COc1cccc(CC2(CO)CCCN(Cc3ccc(CN4CCCCC4)s3)C2)c1 (stereo not drawn) the results were D2 ag-1 -1, D2 ag-2 -5, D2 PAM-1 -18, D2 PAM-2 -19 and D2 antagonist 40*.
`CCCCCCn1ccc(=N)cc1` gave D2 ag-1 -1, D2 ag-2 -4, D2 PAM-1 -1, D2 PAM-2 -7 and D2 antagonist 36*.
`O=C(Nc1ncc(S(=O)(=O)c2ccc([N+](=O)[O-])cc2)s1)c1ccc2ccccc2c1` gave D2 ag-2 14 and D2 PAM-2 73*.
CN(C)/C=N/c1cc(=O)[nH]c(=O)n1Cc1ccccc1 was read as D2 ag-1 0, D2 ag-2 -2, D2 PAM-1 6, D2 PAM-2 -24 and D2 antagonist 40*.
`Cc1ccccc1Nc1nc(N)nc(COC(=O)/C=C/c2ccco2)n1` gave D2 ag-1 1, D2 ag-2 -3, D2 PAM-1 -2, D2 PAM-2 -2 and D2 antagonist -22.
COc1cc(C(=O)NCCC2=CCCCC2)ccc1OCc1c(C)noc1C was read as D2 ag-1 0, D2 ag-2 -8, D2 PAM-1 -10, D2 PAM-2 -3 and D2 antagonist 32*.
For Cc1ccc(NC(=O)c2ccc(OCc3c(C)noc3C)cc2)cc1 the results were D2 ag-1 0, D2 PAM-1 -5 and D2 antagonist -1.
For COC(=O)C1=C(C(=O)OC)[C@@H]2N(C)c3ccccc3[C@@]23C[C@@H](CO)N=C3N1 the results were D2 ag-2 -2 and D2 PAM-2 -7.
CCCn1nc(C(=O)Nc2cc(OCC)c(N3CCOCC3)cc2OCC)c2ccccc2c1=O was read as D2 ag-2 0 and D2 PAM-2 1.
For OCCC1CN(Cc2cccn2-c2ncccn2)CCN1Cc1ccccc1 (stereo not drawn) the results were D2 ag-1 -2, D2 ag-2 -1, D2 PAM-1 6, D2 PAM-2 -14 and D2 antagonist 31*.
Screening O=C(CCSCc1ccccc1Cl)N1CCN(c2ccc(F)cc2)CC1 returned D2 PAM-1 -12.
